# Out of some 31,000 sequences screened, about 1,400 (4.5%) were called active. The full list was thinned out, with actives kept by preference. Values without a mark were called inactive.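 Rule for the calls: active = median seed-adjusted z-score above 1 or below -1; inactive = the rest.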
# Assay: Novel Modifiers of Survival Motor Neuron (SMN) Protein: Gene Identification via Genome-wide siRNA Screen;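 note: luminescence tracks full-length SMN protein made from the SMN2 reporter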
# Details: HEK293T SMN2-luciferase reporter, siRNA knockdown, 72 h; actives lie on both sides
# In short: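 Luciferase signal, proportional to full-length SMN made from an SMN2 cDNA reporter in stable HEK293T cells, was read 72 h after siRNA reverse transfection. Values were expressed as MAD scores after non-targeting-control normalization and log10 conversion; seed analysis flagged off-targets.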
row,Sequence,median seed-adjusted z-score
1,GUGUCUCUGCUCUAAGUAATT against B4GALT1,0
2,CAGACUACCCUGAUAGUUUTT against FLVCR1,0.197
3,CAACUGCAGCAGAUUCUAATT against MNAT1,-0.335
4,CUAUGGGUAUGACUACUUUTT against BPHL,-0.161
5,AGAUCUAUGAGAUUGAACATT against PRKAG3,-1.03 (active)
6,CAGUCGGAUCCAGAGCUGATT against GCHFR,-0.559
7,CAACCAACCUGCAUCUAGATT against TRIM33,0.316
8,GAUGGAAGAUGGAACGGUUTT against CDC42BPA,0.257
9,CGAUGUCAGCAUUUCCGUUTT against EPRS,-0.391
10,CAGGAGUGAUUAAACGGUUTT against GNAI3,0.0656
11,CACUGUAACGACUUCCUUATT against CCIN,0.0472
12,GACCCUAAGCAGUAUAAGATT against CHSY3,-0.113
13,GAGUGGAAGUCAUACCCUATT against TTLL3,-0.194
14,CAAGAGAUAUCAUCGAUUATT against ZRANB3,0.0516
15,GCUCAAGGCAUUCUACAAATT against SLC25A1,0.252
16,CCGUUGCUAUGAACAAGUUTT against B4GALT3,-0.138
17,GCAACCACCAAGAGUUUGATT against KCNS1,-0.167
18,GAACAGGCGUGCCAAGUCUTT against MIXL1,-0.204
19,CGAGUUACUUUUCAGCUAATT against MYH4,-1.8 (active)
20,CCUUAUCCGAGAAUACAUUTT against TUBAL3,1.05 (active)
21,CGUAAAUCCCUAAUCUUUATT against FOXJ1,-0.553
22,GAGAUUUGAUGAGAAGAGATT against MMP3,0.0592

row,Sequence,median seed-adjusted z-score
1,GCUUAUUUAUGUAUCAAUATT against ADRB1,1.06 (active)
2,GGACUACAAAGUCGACCAATT against NDUFB10,-0.39
3,CAACCAAGGUCAGUCUUAUTT against TFCP2L1,-0.246
4,AGUGCAUGGUUGCAGCUGATT against RNF144A,-0.185
5,GGACGAGCCUCAUGAAUGATT against SEC11B,1.04 (active)
6,GACCUCACGUUGUCGAAGATT against GTPBP4,1.01 (active)
7,GGCUUUGAGCAUAAGAUCATT against MAP3K10,0.201
8,UCACAGAGCCUAUUAUUUUTT against PRKY,0.168
9,AGAGACCCAUGGGAACAAATT against SIGMAR1,-1.4 (active)
10,CAAGUCCCAUUGAUCCUGATT against HLF,0.0548
11,AAUUCGAUAUGUUCAGCAATT against GPX4,-1.18 (active)
12,GCUUUGGAGUCACAGGUCATT against EYA3,-0.0191
13,GAACAUCGUUAUAAGUUGATT against CNTN3,0.732
14,GCUGCAUUGUGGGUGAUGATT against PTGIR,-0.0806
15,CGGCCCUCCUCUGAAAAGATT against POU4F2,1.46 (active)
16,GCACACUUGAGUUUGUGUATT against HES6,0.71
17,CAGUGACUAUGAGAGUGUATT against SCARB2,-0.244
18,GGACUUUAUUCGGAAGCUUTT against DAPK2,0.268
19,CUACCAGGAUGUUGAUAAATT against ZNF761,0.291
20,CGUUGCUAGUGCUCACUUATT against FRAG1,-0.554
21,GGAUCAUACUAGAAGACUATT against TREM1,0
22,GACAGUAACUUUAAUUCCATT against IDH3A,0.137

row,Sequence,median seed-adjusted z-score
1,CUACGGCUACGUCUACAUCTT against GPR25,0.377
2,CCAUAGAAUUCAAAAUCCUTT against BCL2L14,-0.859
3,GGACGAAUGAGUUCCAGUUTT against PCDHB8,1.15 (active)
4,UACAUAUGCUGGACAGAAATT against SSU72,-1.64 (active)
5,GCAUGACCAUAAGAUCCUATT against NUAK2,-0.0601
6,GGACUUUUACACCACCUUUTT against NRXN2,-0.485
7,UCACGUCACUACUUAAAAATT against ZNF644,0.389
8,CCCUUCUUGUUUACAUGAATT against SLC25A43,0
9,GAACCUAUCUGAUCGGCAATT against RFX3,0.17
10,GGAGAGAGCGUGUCCUACATT against SIRPA,-0.153
11,GCUGGUACCCGUCAACAAATT against ABCC10,-1.56 (active)
12,GCUGGGUAGUUUGACUGAATT against TRIM61,0.0116
13,GCAGUGAUCAUAAUUCUCATT against SLC7A1,0.445
14,GCAAGUCCCGCAAAAAGAATT against NEIL1,-0.168
15,CGGAUUCCAGGAAUGCUAATT against EIF5B,1.68 (active)
16,AAACGAUGUUGAUGUCCAATT against ATP6V1E1,-0.312
17,CCAUGACAACUUUCACUGATT against AGFG2,-0.289
18,AGAACAAAGACCUAAUGGATT against TNNT3,-0.293
19,CACUAUAUCUAUAUCGAAATT against PLD1,0.518
20,CAAUAGUCCUGAGACCGAATT against MYST3,-0.49
21,GAAAGGAUCAGUGUCGAUATT against OCRL,-0.545
22,GGAGUUCAUCAAUAUGAAUTT against MLF1,0.258

row,Sequence,median seed-adjusted z-score
1,GCCCAUUUCAUCAACCUGATT against PRDM15,0.258
2,CCAAGGUACUAACAUGGGATT against AP3M1,0
3,CAGGUCGACUGAUAGAUCATT against DDX42,-2.13 (active)
4,CACUAAUGGAUAUUGCCUATT against BMI1,0
5,CAGGCUCACUCGCAAAGAATT against USP31,-0.755
6,GGGACACGCUAAAAGGAGATT against GNB4,0.015
7,GAAGCACAUUGUUUCCAGATT against SERGEF,-0.308
8,GCAAGACCUUUGACUACAATT against SSRP1,-0.31
9,UCACUAUCAGUACCCAUUATT against CHRNB1,0.16
10,GCAAGUACCUGAGAACGGATT against APOB,-0.0862
11,CCAACCUUCUGAAUACGUUTT against GPR126,-0.243
12,GAGCAAAUCAAAGAACUAATT against TSC22D1,0
13,GCGAGCCGCUUAUGUGGAATT against TCF21,-0.15
14,GGCAUUGCUUAAUGAUAUATT against SF3B1,-3.65 (active)
15,GUCAUUUCUUUACCCAAGATT against NUDT5,0.228
16,CCUCAAAUGCAGUAUUUUUTT against HMOX1,0.45
17,GGCUGAUAGUUUAGGAGUUTT against EIF5B,1.68 (active)
18,GCUCCACCGAGAUUCCUGATT against TCEB1,1.08 (active)
19,CCAGGUCUCGAAAACCAAATT against EN2,0.319
20,AGGUUUAUGUGACCAAGCATT against KCTD8,0.0212
21,GGAUGGUCGGAUUCUGAAATT against ITPKC,0.218
22,GACCCGCGAUUAAACCUCATT against CHST1,0.181

row,Sequence,median seed-adjusted z-score
1,GCAUGACCUCUGUAAGGGATT against ANK1,-0.282
2,GAUUAUAUUUGUCCAGCUATT against ESR2,-1.1 (active)
3,GGACAUUCAAUUCAAACCATT against SMAD4,0.0746
4,GCCUGGGUCAAAUACAGUATT against KLHL20,-0.0828
5,UAAAAUCUAGGGAUCCAAUTT against POLR2K,-3.72 (active)
6,GUAUCUGACUGACAUCCUUTT against PLCH2,0.593
7,GAUGAUGACUUACAUAGAATT against TRRAP,-1.25 (active)
8,CAGGCAAAGUUCGACAGUATT against HEPH,-0.293
9,CAACCAAUAUAGAACUUCATT against RBBP5,0.169
10,CAAGAGCAAGCAAACCUAATT against OLR1,0
11,GCAUUAGGUUCACUAAAUATT against GPR160,-0.278
12,UGCCCUUGGCUAUCCCUGATT against SLC30A3,-1.26 (active)
13,GCAAGACCUAUGAAACGAUTT against CADPS,0.551
14,GGUCCAACAUGCAAUCCAATT against EDEM3,0.119
15,AGUACGAUCUUGACUUCAATT against ENO3,-0.142
16,CCAUUAACCACAUACCAGATT against TLR7,0.189
17,GCUUUCUACAAGUAUAAGATT against ERO1LB,0.565
18,GGAGGGAUGGUUACUGUUATT against TOX4,0
19,CGGAUUGUCUAUUGCAUCATT against CALCRL,0.28
20,GUGGGAGUCGGGACAUAUATT against MAFK,1.73 (active)
21,GAAGCAGGGUUAAAGCGGATT against PRDM2,1.12 (active)
